NALP3 yeast inh = NALP3 inflammasome inhibitors in reconstituted yeast, primary screen, luminescence, uHTS; Yeast reconstituted NLRP3/ASC/caspase-1, beta-gal luminescence, 24 h; inhibition, % at 10 µM; 0.39% of 330,000 active; AID 2825, 2010;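 active = inhibition of 50% or more; inactive = inhibition below 50%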;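 also: plate controls were induced DMSO wells for no effect and uninduced yeast grown without galactose for full effect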
TIM10 inh = growth inhibitors of isogenic TIM10 control yeast, primary screen, counter-screen for tim10-1 yeast inhibitor project, luminescence, uHTS; S. cerevisiae TIM10 strain growth, BacTiter-Glo luminescence, 24 h; inhibition, % at 10 µM; 1.4% of 330,000 active; AID 463195, 2010;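 active = inhibition of 40% or more at the single tested concentration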;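 also: wild-type TIM10 isogenic control strain grown at permissive 25 °C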
tim10-1 inh = growth inhibitors of tim10-1 mutant yeast, primary screen, luminescence, uHTS. 2.2% of 330,000 active. inhibition, % at 20 µM. S. cerevisiae tim10-1 ts strain growth, BacTiter-Glo, 24 h;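 active = inhibition of at least 40%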;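 also: mutant grown at 25 °C; 0% = DMSO wells with yeast and 100% = wells holding no yeast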
SKKanGAS inh = S. pyogenes SKKanGAS growth inhibitors in kanamycin, primary screen, streptokinase expression inhibitor project, SKKanGAS strain, BacTiter-Glo luminescence; 6 h; AID 1662, 2009; 1.3% of 300,000 active; inhibition, % at 7.5 µM;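 active = mean replicate score, as percent of positive control median, at least 50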;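 also: strain carries kanamycin resistance gene driven by streptokinase promoter and grows in 40 µg/ml kanamycin; loss of luminescence reflects streptokinase promoter inhibition or plain growth inhibition; 0% = median of DMSO wells and 100% = positive control at its reference dose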
tim23-1 inh = growth inhibitors of tim23-1 mutant yeast, primary screen, luminescence, uHTS; S. cerevisiae tim23-1 growth, BacTiter-Glo luminescence, 24 h; inhibition, % at 20 µM; 1.3% of 330,000 active; AID 463212, 2010;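 active = growth inhibition of the mutant yeast at or above 50%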;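 also: temperature-sensitive mutant grown at 25 °C; plate controls were DMSO-treated mutant yeast for no effect and medium wells lacking yeast for full effect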
tim10-1 confirm = growth inhibitors of tim10-1 mutant yeast, confirmation, single concentration, luminescence, S. cerevisiae; shares compounds with tim10-1 inh; S. cerevisiae tim10-1 ts strain growth, BacTiter-Glo, 24 h; inhibition, % at 20 µM; 56% of 7,400 active; AID 463213, 2010;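 active = inhibition of yeast growth at or above a set limit in either of two repeat tests at 20 µM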;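 also: tim10-1 mutant grown at permissive 25 °C to find synthetic lethal compounds; 0% = DMSO yeast wells and 100% = medium wells without yeast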
TIM10 conf = growth inhibitors of wild-type TIM10 yeast, confirmation, counter-screen for tim10-1 synthetic lethality project, single concentration, luminescence, S. cerevisiae; shares compounds with TIM10 inh; S. cerevisiae tim10 strain growth, BacTiter-Glo luminescence, 24 h; inhibition, % at 10 µM; 63% of 4,600 active; AID 463215, 2010;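 active = inhibition of yeast growth at or above a set limit in either of two replicates at 10 µM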;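 also: this counterscreen used the strain with wild-type TIM10; 0% = yeast with DMSO and 100% = medium wells lacking yeast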
tim23-1 conf = tim23-1 mutant yeast growth inhibitors, confirmation, luminescence, single concentration. shares compounds with tim23-1 inh. S. cerevisiae tim23-1 growth, BacTiter-Glo luminescence, 24 h. inhibition, % at 20 µM. 83% of 4,400 active. AID 463218, 2010;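 active = inhibition above about 39% in either of two replicate wells at 20 µM, limit read from the data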;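 also: temperature-sensitive tim23-1 mutant grown at 25 °C; 0% = DMSO wells with yeast and 100% = medium wells without yeast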
Active calls of the source: *; . = no result given. An excerpt weighted towards active compounds, which were near 4.6% of everything screened.

SMILES	NALP3 yeast inh	TIM10 inh	tim10-1 inh	SKKanGAS inh	tim23-1 inh	tim10-1 confirm	TIM10 conf	tim23-1 conf
CCN(CC)CCN(C(=O)c1ccc2c(c1)CCCC2)c1nc2cc(OC)c(OC)cc2s1	28	49*	61*	-4	66*	40*	46*	61*
CC1C/C(=C/c2ccccn2)C(=O)/C(=C/c2ccccn2)C1 (centres undefined)	28	67*	67*	-23	65*	66*	71*	82*
O=C1/C(=C/c2ccccn2)COc2ccccc21	-1	64*	54*	-1	76*	68*	75*	72*
Fc1ccc(Sc2nc(-c3ccccc3)nnc2C(F)(F)F)cc1	16	0	60*	-10	60*	36*	.	55*
Cc1nc2ccccc2n1/N=C/c1ccc([N+](=O)[O-])s1	13	62*	76*	92*	55*	30	-8	63*
CCN1/C(=C/C(C)=C/c2sc3ccccc3[n+]2CC)Sc2ccccc21	-6	79*	80*	100*	82*	76*	88*	82*
COc1ccc(OC)c(NC(=O)CSc2nccn2Cc2ccco2)c1	2	1	3	0	12	.	.	.
COc1ccc2[nH]c3c(c2c1)CCN1C(=O)C(CC(=O)NCc2cccc(C(F)(F)F)c2)C[C@H](C(=O)N(C(C)C)C(C)C)[C@@]31C (some centres undefined)	.	3	16	.	34	.	.	.
COc1ccc(/C=C2\SC(=O)NC2=S)cc1OC	20	33	41*	12	52*	37*	.	48*
CC(=O)NC(CCS(C)(=O)=O)C(=O)Nc1cc(Cl)ccc1Cl (centres undefined)	11	-11	8	1	11	.	.	.
CC(=O)C(=Cc1cn(-c2ccccc2)nc1-c1ccccc1)C(C)=O	5	57*	67*	.	82*	68*	53*	83*
CCOc1ccccc1NC(=O)C1C2CCC3C(CCC21)C3(Cl)Cl (centres undefined)	0	47*	40	4	32	31*	43*	.
Cc1ccc([N+](=O)[O-])cc1NC(=S)NC(=O)C(C)(C)C	28	15	16	2	26	.	.	.
COc1ccc(C(=O)O/N=C(\N)Cc2ccc(Cl)c(Cl)c2)cc1OC	9	88*	58*	1	70*	34*	-13	27
Cc1cccc(NC(=S)NC2CCCCC2)n1	18	50*	41*	-8	52*	28	44*	50*
CCOc1ccc(C(=O)OCC(=O)N(Cc2ccccc2)Cc2ccccc2)cc1OC	6	11	9	.	30	.	.	.
COc1ccc2[nH]c3c(c2c1)CCN1C(=O)C(CC(=O)NCc2cccc(C(F)(F)F)c2)C[C@H](C(=O)N2CCCCC2)[C@@]31CCc1ccccc1 (some centres undefined)	.	16	24	.	41	.	.	.
Cc1[nH][nH]c(=O)c1C(c1ccc(-c2ccc(F)cc2)o1)c1c(C)[nH][nH]c1=O	-7	-43	51*	1	85*	13	.	60*
COc1cc(OC)cc(C(=O)NCC2CCCN(C(=O)c3oc(C)cc3C)C2)c1 (centres undefined)	11	5	11	0	8	.	.	.
COc1ccc(O)c(-c2cc(-c3cccs3)[nH]n2)c1	32	37	43*	-4	64*	16	.	69*
O=C1CN(C(=O)COC(=O)COc2ccccc2)c2ccccc2N1	9	3	-10	.	-4	.	.	.
CCN1CCN(C(=O)CCc2nnc(CCc3ccccc3OC)o2)[C@@H](C)C1=O	-1	-5	8	-2	-1	.	.	.
COc1ccc(C2CC2/C(C)=N/OC(=O)c2cccs2)cc1 (centres undefined)	30	65*	66*	-7	78*	45*	86*	81*
